Where “and” joins values, the source holds several entries; their conditions need not be identical. Equal values may be shown once. This is part of a sample that, as a whole, favours compounds with a hit. Of some 83,000 tested, about 20% had one in any assay.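 Cells were grown in 96-well plates and exposed to the test compound at a single concentration for 48 hours; results are reported as percent growth, with values below 10 considered active.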 Calls of active or inactive are those of the source.
These compounds were tested on T-47D breast (assay: NCI-60 one-dose screen, 48 h (100 = growth as untreated, 0 = no growth, -100 = all killed)). Conditions: 10 µM.
Method: Growth inhibition of the T-47D human tumor cell line is measured as a screen for anti-cancer activity. Cells are grown in 96 well plates and exposed to the test compound for 48 hours. Compounds are tested at a single concentration, which is 10^-5 M for most compounds. The reported endpoint is percent growth (GI% or GIPRCNT), where numbers from 0 - 100% represent growth inhibition, and numbers from -100% - 0 represent cell death. For example, a value of 40 represents 60% growth inhibition. A value of 0 means no net growth occurred over the course of the experiment. A value of -40 indicates 40% of cells at the beginning of the experiment died by the end of the experiment. A value of -100 means all cells are dead at the end of the experiment.
NCI-60 Human Tumor Cell Lines Screen was performed using the standard one-dose NCI protocol, which is described in more detail at https://dtp.cancer.gov/discovery_development/nci-60/default.htm.
Compounds with GIPRCNT values below 10 were considered active. Activity score was based on GIPRCNT using the following formula: […]
Score is 0 for GIPRCNT values of 100 or above, 50 for GIPRCNT values of 0, and 100 for GIPRCNT values of -100.
With `CCc1ccccc1-n1c(N)c(C#N)c(-c2ccc(OC)c(OC)c2)c(C#N)c1=O` the growth was 102% (inactive).
With `COc1ccc(Cl)cc1C(=O)NCCc1ccc(S(=O)(=O)NC(=O)NC2CCCCC2)cc1` the growth was 86% (inactive) and 87.6% (inactive).
`CC(C)(C)c1cc(NC(=O)Cc2ccc(-c3cnc4cc(-c5cnn(CCN6CCOCC6)c5)ccc4n3)cc2)no1` was tested, and the growth was 15.6% (inactive).

Same assay, conditions: 10 µM unless noted
With `O=[N+]([O-])c1ccc(Oc2ccccc2)cc1` the growth was 116% (inactive) and 100% (inactive).
`Nc1ccc2[nH]c(-c3ccccc3)cc(=O)c2c1` was tested, and the growth was 78% (inactive).
With `Cc1c(Cl)cccc1NCN1C(=O)c2ccccc2C1=O` the growth was 94.4% (inactive).
In the case of `Clc1nc(Oc2ccccc2)nc(-c2cn(-c3ccccc3)c3ccccc23)n1`, the growth is reported as 89.8% (inactive).
In the case of `CC(=O)NC(Cc1ccccc1)C(=O)Oc1ccc2ccccc2c1` (stereo not given), the growth is reported as 99.3% (inactive) and 108% (inactive).
`Nc1ccc(N=Nc2ccc(S(=O)(=O)O)cc2)cc1S(=O)(=O)O` was tested, and the growth was 97.9% (inactive) and 98.3% (inactive).
In the case of `CC(O)Cn1cnc2c1c(=O)n(C)c(=O)n2C` (stereo not given), the growth is reported as 85.8% (inactive).
With `COc1ccc(-c2cn[nH]c2-c2cc(OC)c(OC)c(OC)c2)cc1N` the growth was 73% (inactive) and 86.7% (inactive).
In the case of `CC(C)Cc1ccc(C(C)C(=O)NCc2ccc(Cn3c(=O)sn(CCCI)c3=O)cc2)cc1` (stereo not given), the growth is reported as -49.3% (active).
For `CN(C)c1ccc(/C=C(\C#N)c2ccccc2)cc1`, the growth was 39.5% (inactive) and 36.1% (inactive) and 29.8% (inactive).
`CCN(CC)CCCC(C)Nc1ccnc2cc(Oc3ccccc3)ccc12` (stereo not given) was tested, and the growth was 28.8% (inactive) and 83.9% (inactive).
With `CN(C)c1ccc(C(Cc2ccc3ccccc3n2)Cc2ccc3ccccc3n2)cc1` the growth was 34.7% (inactive) and 74.4% (inactive).
In the case of `O=S1(=O)CC(Br)C(Br)C1` (stereo not given), the growth is reported as 34.5% (inactive) and 63% (inactive).
With `N#CCCOc1ccccc1` the growth was 96.5% (inactive).
For `O=c1c2ccccc2nc2n1Cc1nc3ccccc3c(=O)n1C2`, the growth was 106% (inactive) and 108% (inactive).
With `COc1cc(C(=O)N/N=C/c2ccc(N(C)C)cc2)cc(OC)c1OC` the growth was 63.3% (inactive).
With `NS(=O)(=O)c1cc2c(cc1Cl)NC(C(Cl)Cl)NS2(=O)=O` (stereo not given) the growth was 104% (inactive).
For `COc1cc2c(c(OC)c1OC)-c1ccc(OC)c(=O)cc1[C@@H](NC(C)=O)CC2`, the growth was 69.8% (inactive) and 49.2% (inactive) and 70.5% (inactive).
In the case of `c1ccc2cc(C[n+]3ccn(Cc4ccc5ccccc5n4)c3)ccc2c1`, the growth is reported as -5.71% (active) and 13.1% (inactive).
With `O=C(CN1CCN(c2cc3c(cc2F)c(=O)c(C(=O)O)cn3C2CC2)CC1)Nc1ccc(Cl)cc1` the growth was 59.1% (inactive) and 92.4% (inactive).
`CN(C)c1ccc2nc3ccc(N)cc3[n+](-c3ccccc3)c2c1` was tested, and the growth was -15.1% (active) and 0.414% (active).
`NC(=O)c1ccccc1OCC(O)CO` (stereo not given) was tested, and the growth was 130% (inactive).
In the case of `CN1C(=O)C(N=Nc2ccc([N+](=O)[O-])cc2)SC1=S` (stereo not given), the growth is reported as 50.9% (inactive) and 57.2% (inactive).
`CCOC(=O)c1c(C)oc(C)c(C(=O)OCC)c1=O` was tested, and the growth was 99.1% (inactive) and 87.7% (inactive).
For `Cc1ccc(S(=O)(=O)Nc2ccc3cc([N+](=O)[O-])ccc3c2[N+](=O)[O-])cc1`, the growth was 65.1% (inactive) and 98.3% (inactive).
For `O=C1OC(Oc2ccc(Br)cc2)(c2ccccc2)c2ccccc21` (stereo not given), the growth was 73.6% (inactive) and 76.6% (inactive).
In the case of `CCN(CC)C(=O)c1cccnc1`, the growth is reported as 114% (inactive).
For `CC(=O)Oc1cc(C(=O)O)cc(OC(C)=O)c1OC(C)=O`, the growth was 101% (inactive) and 98.5% (inactive).
In the case of `C#CCN(C)Cc1ccccc1`, the growth is reported as 96.9% (inactive) and 99.3% (inactive).
In the case of `CCOC(=O)c1sc(N)nc1-c1ccccc1`, the growth is reported as 94.4% (inactive).
`CCN(CC)CCOc1ccc(/C=N/Nc2nc3c([nH]2)c(=O)n(C)c(=O)n3C)cc1` was tested, and the growth was 89.7% (inactive) and 96.3% (inactive).
For `CC(C)C(=O)Nc1ccc([N+](=O)[O-])c(C(F)(F)F)c1`, the growth was 85.3% (inactive) and 89.6% (inactive).
In the case of `NC(=S)N/N=C(\c1ccc(Br)cc1)C1CC1`, the growth is reported as 70.1% (inactive) and 36.2% (inactive).
For `N/C(=N\N=C\c1ccc2c(c1)OCO2)N/N=C\c1ccc2c(c1)OCO2`, the growth was 112% (inactive) and 107% (inactive).

Same assay, conditions: 30 µM
For `CC(C)(C)c1cc(NC(=O)Cc2ccc(-c3cnc4cc(-c5cnn(CCN6CCOCC6)c5)ccc4n3)cc2)no1`, the growth was 25.5% (inactive).

Same assay, conditions: 100 µM
For `CCc1ccccc1-n1c(N)c(C#N)c(-c2ccc(OC)c(OC)c2)c(C#N)c1=O`, the growth was 3.67% (active).
In the case of `COc1ccc(Cl)cc1C(=O)NCCc1ccc(S(=O)(=O)NC(=O)NC2CCCCC2)cc1`, the growth is reported as 52.3% (inactive).
